Bioassay records (PubChem)
Hits are enriched below; roughly 7% of the tested compounds scored in any of these assays.
GCN5L2 inh = inhibitors of human GCN5L2 histone acetyltransferase | Q92830 | GCN5L2 HAT assay, ThioGlo1 CoA-SH fluorescence | Potency, µM (top dose mostly 58.9 µM), for the others: at the highest dose activity change, negative = inhibition, actives largely listed as inhibitors | actives 0.21% (n = 390,000); also: potency is read from the fitted curve at half-maximal effect; % is scaled to controls: 0 for no effect and ±100 for the full control effect
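Compounds, pin-transferred from DMSO stocks, meet 20nM GCN5L2 for 15 min before the reaction begins with H3(1-25) peptide (75uM) and acetyl-CoA (70uM). Thiol-reactive ThioGlo1 reports CoA release over 20 min at room temperature.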
BAZ2B inh = blocks human BAZ2B | Q9UIF8 | AlphaScreen BAZ2B-H3K14Ac peptide displacement | Potency, µM (titrated, usually from 114 µM), inactives show at the top dose activity change, negative = inhibition, usual class: inhibitors | actives 4.4% (n = 360,000); also: potency is read from the fitted curve at half-maximal effect; % is scaled to controls: 0 for no effect and ±100 for the full control effect; nearly all actives have a fitted effect of over 60% in size
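AlphaScreen displacement of biotin-H3(5-23)K14Ac peptide (50 nM final) from BAZ2B (50 nM final) in PBS pH 7.4, 0.01% Tween-20; complex preformed 30 min RT, then compounds (top 110 uM) 30 min RT, beads 20 min dark.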
PLK1 PBD block = blocks phosphopeptide binding to human PLK1 polo-box domain; Plk1 PBD binding of FITC phosphopeptide, fluorescence polarization; Potency, µM, without a hit: max response, negative = inhibition, hits mostly inhibitors; actives 2.8% (n = 360,000); AID 720504; also: potency is read from the fitted curve at half-maximal effect; series mostly up to about 57 µM; % is scaled to controls: 0 for no effect and ±100 for the full control effect; nearly all actives have a fitted effect of over 65% in size
PI5P4K alpha inh = inhibitors of human PI5P4K alpha. actives 1.2% (n = 330,000). P48426. PI5P4Kalpha enzyme, ADP-Glo luminescence, 60 min; hits give low values. max response, %; active = max response of -50% or lower; inconclusive = between -30% and -50%; inactive = -30% or higher; also: value at the top dose of about 77 µM; % is scaled to controls: 0 for no effect and ±100 for the full control effect
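Luminescence from ADP-Glo served as readout of PI5P4Kalpha activity in a qHTS format. Reaction: enzyme, substrate, compound, ATP at 5 microM final, 60 min at RT.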
JMJD2A Tudor = inhibitors of human JMJD2A Tudor domain; actives 4.4% (n = 390,000); Potency, µM (doses to about 114 µM), inactives show at the top dose activity change, negative = inhibition, actives largely listed as inhibitors; AlphaScreen JMJD2A-Tudor / H3K4me3 peptide binding; AID 504339; O75164; also: potency is read from the fitted curve at half-maximal effect; % is scaled to controls: 0 for no effect and ±100 for the full control effect; nearly all actives have a fitted effect of over 50% in size
Target sequence (O75164 whole entry, looked up, the tested form may be a part): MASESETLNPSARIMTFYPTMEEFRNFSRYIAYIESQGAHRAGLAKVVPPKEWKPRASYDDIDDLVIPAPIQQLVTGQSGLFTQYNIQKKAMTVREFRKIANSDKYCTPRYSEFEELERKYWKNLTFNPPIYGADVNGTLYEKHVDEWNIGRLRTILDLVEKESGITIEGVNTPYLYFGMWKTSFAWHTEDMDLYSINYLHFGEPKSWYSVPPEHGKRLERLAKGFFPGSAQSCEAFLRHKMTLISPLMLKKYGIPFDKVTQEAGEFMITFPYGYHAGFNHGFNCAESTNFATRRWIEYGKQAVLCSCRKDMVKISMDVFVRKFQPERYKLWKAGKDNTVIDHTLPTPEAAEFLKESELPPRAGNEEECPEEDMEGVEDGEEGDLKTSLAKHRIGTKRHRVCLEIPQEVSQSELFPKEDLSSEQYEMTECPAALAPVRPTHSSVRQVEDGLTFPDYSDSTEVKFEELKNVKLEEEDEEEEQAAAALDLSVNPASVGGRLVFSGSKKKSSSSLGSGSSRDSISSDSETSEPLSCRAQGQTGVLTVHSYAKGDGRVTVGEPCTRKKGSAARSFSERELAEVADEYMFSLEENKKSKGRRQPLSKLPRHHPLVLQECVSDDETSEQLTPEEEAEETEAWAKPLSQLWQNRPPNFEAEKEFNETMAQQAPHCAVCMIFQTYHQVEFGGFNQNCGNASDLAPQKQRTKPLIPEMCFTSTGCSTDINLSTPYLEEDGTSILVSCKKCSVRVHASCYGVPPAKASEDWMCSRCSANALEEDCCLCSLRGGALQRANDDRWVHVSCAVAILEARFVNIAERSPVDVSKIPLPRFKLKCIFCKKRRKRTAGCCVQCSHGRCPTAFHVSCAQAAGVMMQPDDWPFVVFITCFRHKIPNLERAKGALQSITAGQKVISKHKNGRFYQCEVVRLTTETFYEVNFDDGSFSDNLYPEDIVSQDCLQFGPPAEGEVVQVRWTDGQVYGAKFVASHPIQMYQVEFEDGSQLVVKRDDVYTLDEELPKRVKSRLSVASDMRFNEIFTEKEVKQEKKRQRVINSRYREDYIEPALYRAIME
HP1b chromo inh = blocks HP1-beta chromodomain binding to methylated histone tails; actives 0.56% (n = 390,000); P83916; AlphaScreen HP1-beta / biotin-H3K9me3 peptide binding; Potency, µM (doses to about 114 µM), for inactives: top-dose activity change, negative = inhibition, hits mostly inhibitors; also: potency is read from the fitted curve at half-maximal effect; nearly all actives have a fitted effect of over 70% in size
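Compound inhibition of the preformed complex between 50 nM HP1-beta and 50 nM biotinylated H3K9me3 peptide was read by AlphaScreen. Buffer was PBS pH 7.4 with 0.01% Tween-20. Incubations ran 30 min at room temperature, with 10 ug/mL donor/acceptor beads.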
Numbers without * were called inactive; ? = inconclusive; . = no result shown; [ ] = dose if it differs, or a comment. Unless noted, calls follow the shape of the dose curve; as a rule, active = well fitted curve in the direction sought with a large enough effect; inconclusive = small, poorly fitted or top-dose-only effect, or another doubt; inactive = no such curve, though single readings can be large; an effect the other way counts as inactive or inconclusive.

SMILES	GCN5L2 inh	BAZ2B inh	PLK1 PBD block	PI5P4K alpha inh	JMJD2A Tudor	HP1b chromo inh
Cc1ccc(C2Nc3ccc4ccccc4c3C3=C2C(=O)CC(C)(C)C3)o1 (stereo not drawn)	-6.2%	-6.9%	-8.3%	.	-30.9%	16.6%
CC(=O)c1cccc(NC(=O)CN(c2cc(C)cc(C)c2)S(=O)(=O)c2c(C)noc2C)c1	-20.9%	.	.	.	-18.3%	19.0%
CC(=O)C1=C(O)C(=O)N(c2ccc(Br)cn2)C1c1ccc(Br)cc1 (stereo not drawn)	0.8%	?	-16.3%	0.6	22.4µM*	-12.9%
CCC(=O)NC(=S)N1CCN(c2ccc([N+](=O)[O-])cc2Cl)CC1	0.4%	?	-12.2%	.	-24.0%	-6.3%
Cc1cc(N=Nc2c(O)c3ccccc3[nH]c2=O)ccc1N=Nc1ccc(C(=O)N(C)C)cc1	0.4%	?	-1.4%	-20.4	?	13.1%
CCCNC(=O)C1(C)CCN(C(=O)COc2ccc(Cl)cc2Cl)C1 (stereo not drawn)	.	.	-10.4%	2.7	.	.
COc1ccc2c(Cl)cc(NC(=O)Nc3c(C)cccc3C)nc2c1	.	.	4.6%	4.1	.	.
CCn1cc(/C=C(\NC(=O)c2ccc(OC)cc2)C(=O)N2CCN(C)CC2)c2ccccc21	-22.1%	-10.0%	-4.5%	2.0	-22.9%	23.9%
Oc1nc(Nc2ccc(F)cc2)sc1/C=C1\C=Nc2ccccc21	-2.0%	-15.3%	-12.8%	?	-19.7%	20.3%
C=CCn1c(-c2cccc([N+](=O)[O-])c2)n[nH]c1=S	-5.4%	-27.2%	-17.1%	4.7	5.62µM*	19.7%
S=C(NCCCN(Cc1ccc(Cl)cc1)c1ccc(Br)cn1)NCc1ccc2nc[nH]c2c1	.	.	.	.	50.1µM*	-15.3%
COc1ccc(/C=C/c2nc3ccccc3c(=O)n2-c2cccc(C(F)(F)F)c2)cc1	-5.1%	1.9%	.	.	-16.2%	3.2%
CCc1ccc(-n2nc3cc(C)c(NC(=O)c4ccccc4C)cc3n2)cc1	2.4%	?	.	.	89.1µM*	8.1%
Cn1c(CSCc2ccccc2)n[nH]c1=S	-3.2%	-7.7%	-13.5%	-9.9	7.94µM*	11.9%
O=C(CNC(=O)c1ccc(F)cc1)N/N=C/c1ccc(O)c([N+](=O)[O-])c1	-6.1%	-3.4%	4.5%	-65.4*	-14.6%	9.3%
CN(Cc1ccccn1)C(=O)CC1C(=O)NCCN1Cc1ccc(F)cc1Cl (stereo not drawn)	-2.9%	56.2µM*	-20.9%	-0.8	?	13.5%
NS(=O)(=O)c1ccc(-n2cccc2C=O)cc1	1.8%	0.0%	?	0.9	-16.7%[57.1 µM]	-3.6%
Brc1cccc(OCCn2ccnc2)c1	-7.2%	39.8µM*	?	-2.1	3.55µM*	-15.6%
CCCCSc1ncnc2c1c(-c1ccccc1)cn2-c1cccc(F)c1	-1.5%	54.8%	.	.	74.7%	91.7%
C#CCN1CCc2onc(-c3ccccc3OC)c2C1=O	.	.	-4.1%	-0.3	.	.
COc1cc(/C=C2\C(=O)N(c3ccccc3)N=C2C)ccc1Oc1ccc([N+](=O)[O-])cc1[N+](=O)[O-]	-8.1%	44.7µM*	3.77µM*	-18.6	25.1µM*	?
Cc1ccc(S(=O)(=O)Nc2cc(NC(=O)CN3CCOCC3)ccc2Cl)cc1	-0.6%	79.4µM*	-2.9%	.	-18.9%	17.4%
CC(=O)N1CSCC1C(=O)NNS(=O)(=O)c1ccccc1 (stereo not drawn)	?	4.5%	-5.4%	2.0	25.1µM*	3.8%
C#CCOCCOCCOCCNc1nc(N2CCN(C(=O)CCCCCCCCCCNC(=O)Cn3cc(CCCCCN)nn3)CC2)nc(N2CCN(C(=O)CCCCCCCCCCNC(=O)Cn3cc(C[C@@H](C)O)nn3)CC2)n1	1.8%	79.4µM*	33.5%	-64.9*	25.1µM*	-27.0%
N#CC1=C(N)NC(=S)C(C(N)=O)C1c1ccccc1F (stereo not drawn)	-23.9%	-14.7%	18.9µM*	?	-29.1%	8.6%
SMILES	GCN5L2 inh	BAZ2B inh	PLK1 PBD block	PI5P4K alpha inh	JMJD2A Tudor	HP1b chromo inh
N#CCC(=O)N1CCN(C(c2ccccc2)c2ccccc2)CC1	.	.	6.9%	6.9	0.3%	42.8%
O=C(COC(=O)/C=C/C(=O)N1CCN(c2ccccc2)CC1)NC(c1ccccc1)c1ccccc1	-8.8%	44.7µM*	9.2%	-4.7	-29.8%	22.4%
CCn1c(C)nc2cc(C(=O)N/N=C/c3ccccc3)ccc21	-4.9%	-0.7%	-27.3%	2.7	-13.1%	-14.2%
COc1c(S(=O)(=O)NCCCN2CCOCC2)ccc(Cl)c1Cl	10.8%	-3.6%	2.2%	-7.4	10.2%	29.8%
COc1ccc(OCC(=O)NNC(=O)Cn2c(=O)cnc3ccccc32)cc1	8.1%	?	7.6%	-3.1	-1.4%	43.7%
O=C(CN1CCN(C(c2ccccc2)c2ccccc2)CC1)N1CCOCC1	-5.1%	50.1µM*	-4.0%	.	17.8µM*	17.9%
O=c1cc(-c2ccccc2)cc(-c2ccccc2)n1O	-4.8%	35.5µM*	-8.7%	5.8	50.1µM*	6.7%
O=S(=O)(c1ccccc1)c1nc(Nc2ccccc2N2CCOCC2)sc1Cl	-5.7%	-37.1%	?	.	31.6µM*	?
COc1cc(OC)nc(Oc2ccccc2/C=N/O)n1	.	.	-0.3%	3.7	44.7µM*	11.8%
O=c1c2ccccc2oc2ccc(NCCCn3ccnc3)cc12	-11.9%	50.1µM*	-4.2%	-0.7	?	39.0%
COc1cc(CN2CCC(N3CCC(C(=O)N4CCCC4)CC3)CC2)cc2c1OCO2	-12.7%	1.5%	-19.2%	1.3	-13.8%	31.5%
CC(=O)c1ccccc1NC(=O)COC(=O)CCC1CCCC1	-7.3%	.	6.4%	14.7	142.6%	198.0%
CC(C)(C)OC(=O)NCc1ccc(CNC(=O)c2nc[nH]c2C(=O)N2CCc3ccccc3C2)cc1	-1.0%	50.1µM*	-5.4%	0.4	-22.5%	45.4%
CCOC(=O)C(Cc1ccc(O)cc1)NC(=O)c1cc2c(cn1)[nH]c1ccccc12 (stereo not drawn)	.	.	-14.0%	-3.1	.	.
O=C(NN1CCOCC1)c1cn(-c2ccccc2)nc1-c1cccs1	-12.5%	3.4%	23.8µM*	7.8	-6.6%[11.4 µM]	5.6%
O=c1nc(N2CCCC2)nc(Nc2ccccc2)[nH]1	2.3%	3.5%	1.2%	-4.3	-24.7%	6.2%
Oc1ccc(N=Nc2ccc(Br)cc2)c(O)c1	-3.5%	25.1µM*	-4.2%	2.9	-34.1%	-9.5%
CC1CC(C(=O)Nc2ccccc2)C(=O)O1 (stereo not drawn)	.	.	3.1%	2.1	10.7%	22.9%
COc1ccc(NC(=S)NCC(c2cccnc2)N2CCOCC2)cc1 (stereo not drawn)	-1.0%	1.0%	-6.2%	0.5	-13.3%	24.5%
